# Source: the antibiotic and cytotoxicity screens of Wong et al. (2023)
# The campaign covered roughly 39,000 compounds. About 3,300 (8.5%) were called active. Only a selection was taken, and actives are over-represented in it overall.
# Tested on: HepG2
# Assay: cytotoxicity call (relative viability < 0.9)
# Conditions: 10 µM
row,SMILES,cytotoxicity call
1,C[C@@H]1CCCCO[C@H](CN(C)Cc2ccc(Cl)c(Cl)c2)[C@@H](C)CN([C@@H](C)CO)C(=O)c2cc(NC(=O)Nc3ccc(F)cc3)ccc2O1,active
2,C[C@@H]1CN([C@H](C)CO)C(=O)c2cc(NC(=O)Nc3ccc4c(c3)OCO4)ccc2O[C@@H]1CN(C)S(C)(=O)=O,inactive
3,C[C@@H]1CN([C@H](C)CO)C(=O)c2cc(NC(=O)NC3CCCCC3)ccc2O[C@H]1CN(C)Cc1ccc(Cl)c(Cl)c1,inactive
4,C[C@@H]1CCCCO[C@H](CN(C)C(=O)Nc2ccc(F)cc2)[C@@H](C)CN([C@@H](C)CO)C(=O)c2cc(NS(=O)(=O)c3ccc(Cl)cc3)ccc2O1,active
5,COc1ccc2c(c1)OCC(Cc1ccc(OC)c(OC)c1)C2=O (configuration not stated),active
6,C[C@@H]1CCCCO[C@H](CN(C)C(=O)Nc2ccc(C(F)(F)F)cc2)[C@H](C)CN([C@H](C)CO)C(=O)c2cc(NS(=O)(=O)c3ccc(F)cc3)ccc2O1,active
7,COc1ccc(NC(=O)Nc2ccc3c(c2)C(=O)N([C@H](C)CO)C[C@@H](C)[C@H](CN(C)Cc2ccc(-c4ccccc4)cc2)O3)cc1,active
8,C[C@@H]1CCCCO[C@H](CN(C)C(=O)Cc2ccccc2)[C@@H](C)CN([C@@H](C)CO)C(=O)c2cc(NC(=O)Nc3ccc(F)cc3)ccc2O1,inactive
9,COc1ccc(NC(=O)Nc2cccc3c2O[C@@H](CN(C)Cc2ccc(Oc4ccccc4)cc2)[C@@H](C)CN([C@@H](C)CO)C3=O)cc1,active
10,O=C(NCCCN1CCOCC1)[C@H]1[C@H](CO)[C@H]2Cn3c(cccc3=O)[C@@H]1N2C(=O)C1CCCC1,inactive
11,CN(C)C(=O)c1ccc(-c2cccc(-c3nc(C(=O)NCc4ccccc4)cc4c3[C@@H](CCO)N([S@@](=O)C(C)(C)C)C4)c2)cc1,inactive
12,CCC(CC)c1nc(Nc2ccccc2)c2ccccc2n1,inactive
13,C[C@H](CO)N1C[C@H](C)[C@@H](CN(C)CC2CCCCC2)Oc2c(NC(=O)Nc3ccc(C(F)(F)F)cc3)cccc2C1=O,inactive
14,Cc1noc(C)c1NC(=O)Nc1ccc2c(c1)C(=O)N([C@H](C)CO)C[C@H](C)[C@H](CN(C)C(=O)Cc1ccccc1)OCCCC[C@H](C)O2,inactive
15,CC(C)NC(=O)N(C)C[C@H]1Oc2c(NC(=O)NC3CCCCC3)cccc2C(=O)N([C@H](C)CO)C[C@H]1C,inactive
16,C[C@H](CO)N1C[C@H](C)[C@H](CN(C)Cc2cccc(C(F)(F)F)c2)Oc2ncc(-c3ccccc3)cc2C1=O,inactive
17,C[C@@H]1CCCCO[C@H](CN(C)C(=O)Nc2ccc(F)cc2)[C@H](C)CN([C@H](C)CO)C(=O)c2cc(NS(=O)(=O)c3ccc(Cl)cc3)ccc2O1,inactive
18,CC(C)NC(=O)N(C)C[C@@H]1Oc2ccc(NC(=O)NC3CCCCC3)cc2C(=O)N([C@H](C)CO)C[C@H]1C,inactive
19,COc1cccc(S(=O)(=O)N2C[C@H](O)COC[C@H]3O[C@@H](CC(=O)N4CCOCC4)CC[C@@H]32)c1,inactive
20,NCCCC[C@@H]1NC(=O)[C@H]2C[C@@H](C(=O)NCc3ccc(F)cc3)[C@@H](c3cccc(OCCO)c3)N2C1=O,inactive
21,C[C@@H]1CN([C@H](C)CO)C(=O)Cc2cc(NS(=O)(=O)c3cccs3)ccc2O[C@H]1CN(C)CC1CC1,inactive

row,SMILES,cytotoxicity call
1,C[C@@H]1CN([C@H](C)CO)C(=O)c2cccc(NS(=O)(=O)c3cn(C)cn3)c2O[C@@H]1CN(C)Cc1ccncc1,inactive
2,CC(=O)OC1CC(OC(C)=O)C2(C)C(CC(O)C3(C)C2CCC2(C)C(c4ccoc4)OC(=O)C4OC423)C1(C)C (configuration not stated),inactive
3,C[C@H](CO)N1C[C@H](C)[C@H](CN(C)S(=O)(=O)c2ccc(F)cc2)Oc2ccc(NS(C)(=O)=O)cc2C1=O,inactive
4,C[C@@H]1CN([C@@H](C)CO)C(=O)c2cc(NS(=O)(=O)c3cccs3)ccc2O[C@H]1CN(C)S(=O)(=O)c1ccc(F)cc1,inactive
5,COc1ccc(NC(=O)Nc2ccc3c(c2)C(=O)N([C@@H](C)CO)C[C@@H](C)[C@@H](CN(C)S(C)(=O)=O)O3)cc1,inactive
6,Cc1cc(C)cc(C(=O)N(C)[C@H](Cc2ccc(-c3ccccc3)cc2)C(=O)N[C@@H](Cc2c[nH]c3ccccc23)C(=O)O)c1,inactive
7,Cc1noc(C)c1NC(=O)Nc1ccc2c(c1)C(=O)N([C@H](C)CO)C[C@H](C)[C@@H](CN(C)Cc1ccc(-c3ccccc3)cc1)O2,inactive
8,COc1ccc(NC(=O)Nc2ccc3c(c2)C(=O)N([C@@H](C)CO)C[C@@H](C)[C@H](CN(C)CC2CCCCC2)OCCCC[C@@H](C)O3)cc1,inactive
9,C[C@H]1CN([C@@H](C)CO)C(=O)c2cccc(NC(=O)Nc3ccccc3)c2O[C@H]1CN(C)Cc1ccc(C(=O)Nc2ccccc2N)cc1,active
10,Cn1c(=O)c2c(ncn2CC(O)CO)n(C)c1=O (configuration not stated),inactive
11,CCO[C@H]1OC(C(=O)N2CCN(Cc3ccccc3)CC2)=C[C@@H](c2cn(C(C)=O)c3ccccc23)[C@@H]1CCCOC(=O)NCCCCCC(=O)NO,inactive
12,C[C@H]1CN([C@@H](C)CO)C(=O)c2cc(NC(=O)Nc3ccc(C(F)(F)F)cc3)ccc2O[C@@H]1CN(C)S(=O)(=O)c1ccc(Cl)cc1,active
13,C[C@H]1CN([C@@H](C)CO)C(=O)c2c(c3ccccc3n2C)-c2ccccc2CO[C@H]1CN(C)Cc1cccc(F)c1,inactive
14,CCCN(C)C[C@H]1OCCCC[C@@H](C)Oc2ccc(NS(=O)(=O)c3ccc(Cl)cc3)cc2C(=O)N([C@@H](C)CO)C[C@H]1C,active
15,COCCOC(=O)N1C(=O)[C@@]2(c3cc(C#CC4=CCCCC4)ccc31)[C@H](c1ccccc1OCCO)N1[C@H](c3ccccc3)[C@H](c3ccccc3)OC(=O)[C@H]1[C@@H]2C(=O)N1CCCCCCC1,inactive
16,Cc1noc(C)c1NC(=O)Nc1ccc2c(c1)C(=O)N([C@@H](C)CO)C[C@H](C)[C@@H](CN(C)Cc1ccc3c(c1)OCO3)OCCCC[C@H](C)O2,inactive
17,C[C@H](CO)N1C[C@H](C)[C@H](CN(C)C(=O)c2ccccc2)Oc2cc(C#C[C@@H](C)O)ccc2S1(=O)=O,inactive
18,CCCCNC(=O)N1C[C@@H]2[C@H](CN)[C@@H]2C1,inactive
19,CC(C)(C)NC(=O)[C@@H]1CN(Cc2cccnc2)CCN1C[C@@H](O)C[C@@H](Cc1ccccc1)C(=O)N[C@H]1c2ccccc2C[C@H]1O,inactive
20,C[C@H]1CCCCO[C@@H](CN(C)C(=O)Nc2cccc3ccccc23)[C@@H](C)CN([C@@H](C)CO)C(=O)c2cc(NS(=O)(=O)c3ccc(F)cc3)ccc2O1,inactive
21,C[C@@H]1CCCCO[C@@H](CN(C)S(=O)(=O)c2cn(C)cn2)[C@H](C)CN([C@@H](C)CO)C(=O)c2cc(N(C)C)ccc2O1,inactive

row,SMILES,cytotoxicity call
1,O=C(/C=C/c1cccc(-c2cn(CC[C@@H]3OC(=O)[C@H](Cc4ccccc4)N4CC5=CC(=O)[C@H](C6CC6)[C@H]5[C@H]34)nn2)c1)NO,inactive
2,C[C@@H]1CCCCO[C@H](CN(C)C(=O)c2ccccc2)[C@@H](C)CN([C@@H](C)CO)C(=O)c2cc(NC(=O)CCC(F)(F)F)ccc2O1,inactive
3,CCOc1cc(OCC)cc(C(=O)N[C@@H](Cc2ccc(-n3cc(CCC(=O)NO)nn3)cc2)C(=O)OC)c1,inactive
4,C[C@@H]1CCCCO[C@H](CN(C)Cc2ccc(Cl)c(Cl)c2)[C@@H](C)CN([C@@H](C)CO)C(=O)c2cc(N(C)C)ccc2O1,inactive
5,O=C(C[C@H]1C[C@H]2c3cc(NC(=O)NC4CCCC4)ccc3O[C@H]2[C@H](CO)O1)NCc1ccc2c(c1)OCO2,inactive
6,C[C@@H]1CN([C@H](C)CO)C(=O)c2cc(NS(=O)(=O)c3ccc(F)cc3)ccc2O[C@@H](C)CCCCO[C@H]1CN(C)C(=O)Nc1ccc(F)cc1,inactive
7,C[C@@H]1CN([C@H](C)CO)S(=O)(=O)c2ccc(Br)cc2O[C@H]1CN(C)CC1CCOCC1,inactive
8,CCc1c(C)[nH]c(N2CCOCC2)nc1=O,inactive
9,Cc1ccc(S(=O)(=O)N(C)C[C@H]2Oc3ccc(NS(=O)(=O)c4cn(C)cn4)cc3CC(=O)N([C@@H](C)CO)C[C@@H]2C)cc1,inactive
10,C[C@@H]1CN([C@H](C)CO)C(=O)c2cc(NC(=O)Cc3ccccc3)ccc2O[C@H]1CN(C)Cc1ccc(-c2ccccc2)cc1,active
11,Cc1ccc2sc(C)nc2c1,inactive
12,C[C@@H]1CN([C@H](C)CO)C(=O)Cc2cc(NS(=O)(=O)c3ccc(F)cc3)ccc2O[C@@H]1CN(C)Cc1ccc(-c2ccccc2)cc1,active
13,C[C@H](CO)N1C[C@H](C)[C@@H](CN(C)CC2CC2)Oc2ccc(NC(=O)CCN3CCOCC3)cc2CC1=O,inactive
14,CC(C)NC(=O)Nc1ccc2c(c1)C(=O)N([C@@H](C)CO)C[C@H](C)[C@@H](CN(C)C(=O)Nc1ccc(F)cc1)OCCCC[C@H](C)O2,inactive
15,CCCC#Cc1ccc2c(c1)O[C@@H](CN(C)S(=O)(=O)c1cccc(OC)c1)[C@@H](C)CN([C@@H](C)CO)S2(=O)=O,inactive
16,CC(=O)O[C@H]1[C@H](O)[C@H](O)[C@H](O[C@@H]2[C@@H](Oc3cc(O)c4c(=O)cc(-c5ccc(O)c(O)c5)oc4c3)O[C@@H](C(=O)O)[C@H](O)[C@@H]2O)O[C@@H]1C,inactive
17,C[C@@H]1CCCCO[C@@H](CN(C)Cc2ccc3c(c2)OCO3)[C@H](C)CN([C@@H](C)CO)C(=O)c2cc(NC(=O)c3ccccc3)ccc2O1,active
18,C[C@@H]1CN([C@@H](C)CO)C(=O)c2cccc(NC(=O)c3cnccn3)c2O[C@@H]1CN(C)C(=O)Nc1ccccc1,inactive
19,CN[C@@H]1[C@@H](O)[C@@H](O[C@@H]2[C@@H](O)[C@H](O[C@H]3O[C@H]([C@@H](C)NC)CC[C@H]3N)[C@@H](N)C[C@H]2N)OC[C@]1(C)O,inactive
20,C[C@H](NC(=O)N(C)C[C@H]1OCc2ccccc2-c2ccccc2C(=O)N([C@H](C)CO)C[C@@H]1C)c1ccccc1,inactive
